Bioassay records: PubChem BioAssay, National Center for Advancing Translational Sciences (NCATS)
G9a block: qHTS Assay for Inhibitors of Histone Lysine Methyltransferase G9a | Histone-lysine N-methyltransferase EHMT2 (Homo sapiens), Q96KQ7 | G9a H3K9 monomethylation, AlphaScreen, 2 h | Potency, µM (doses to about 102 µM), without a hit: at the top dose activity, negative = inhibition, actives largely listed as inhibitors | actives 8.8% (n = 350,000) | AID 504332, 2011; further: on the % scale 0 is the no-effect control and ±100 the full control effect; nearly all actives have a fitted effect of over 75% in size
Target sequence (Q96KQ7 913-1193 limits assumed): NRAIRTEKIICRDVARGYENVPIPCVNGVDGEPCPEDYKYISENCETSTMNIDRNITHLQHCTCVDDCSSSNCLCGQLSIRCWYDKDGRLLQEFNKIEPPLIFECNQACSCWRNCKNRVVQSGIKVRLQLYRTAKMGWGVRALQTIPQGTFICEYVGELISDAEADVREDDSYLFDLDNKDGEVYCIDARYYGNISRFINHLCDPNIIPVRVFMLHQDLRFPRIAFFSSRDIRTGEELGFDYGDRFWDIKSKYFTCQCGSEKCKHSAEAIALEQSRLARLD
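Enzyme 20 nM + cpd, 15 min RT; add b-H3K9 pep 500 nM / SAM 20 uM; 2 h RT; anti-H3K9me1 Ab 0.5 ug/mL + SA donor / anti-rabbit acceptor beads 20 ug/mL each, 10 min; AlphaScreen read.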
JMJD2A Tudor inh: qHTS Assay for Inhibitors of JMJD2A-Tudor Domain. Lysine-specific demethylase 4A (Homo sapiens), O75164. AlphaScreen JMJD2A-Tudor / H3K4me3 peptide binding. actives 4.4% (n = 390,000). Potency, µM (top dose mostly 114 µM), inactives show top-dose activity change, negative = inhibition, most hits filed as inhibitors. AID 504339, 2011; further: on the % scale 0 is the no-effect control and ±100 the full control effect; nearly all actives have a fitted effect of over 50% in size
HP1b binding inh: HTS for Inhibitors of HP1-beta Chromodomain Interactions with Methylated Histone Tails; Chromobox protein homolog 1 (Homo sapiens), P83916; Potency, µM (series often up to 114 µM), without a hit: at the top dose activity change, negative = inhibition, usual class: inhibitors; AlphaScreen HP1-beta / biotin-H3K9me3 peptide binding; actives 0.56% (n = 390,000); further: nearly all actives have a fitted effect of over 70% in size
Target sequence (P83916 whole entry, looked up): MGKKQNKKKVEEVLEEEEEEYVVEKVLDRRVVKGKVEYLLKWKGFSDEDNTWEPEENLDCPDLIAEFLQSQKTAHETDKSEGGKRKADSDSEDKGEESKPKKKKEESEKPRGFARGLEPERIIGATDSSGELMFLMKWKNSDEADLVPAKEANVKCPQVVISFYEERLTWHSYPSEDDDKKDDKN
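HP1-beta protein (50 nM final) preincubated 30 min at room temperature with biotinylated H3(1-18)K9me3 peptide (50 nM) in PBS pH 7.4, 0.01% Tween-20, then compound added for 30 min. AlphaScreen streptavidin donor/nickel chelate acceptor beads (10 ug/mL final), 30 min dark, luminescence read.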
BAZ2B inh: qHTS Assay for Inhibitors of BAZ2B; AlphaScreen BAZ2B-H3K14Ac peptide displacement; Bromodomain adjacent to zinc finger domain protein 2B (Homo sapiens), Q9UIF8; actives 4.4% (n = 360,000); Potency, µM (titrated, usually from 114 µM), without a hit: at the top dose activity change, negative = inhibition, actives largely listed as inhibitors; further: on the % scale 0 is the no-effect control and ±100 the full control effect; nearly all actives have a fitted effect of over 60% in size
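Multi-concentration screen (max 110 uM) measuring displacement of acetylated histone H3 peptide from BAZ2B by AlphaScreen, using 50 nM protein, 50 nM peptide and 10 ug/mL streptavidin donor plus Ni-chelate acceptor beads.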
GLS inh: qHTS for Inhibitors of Glutaminase (GLS); Potency, µM (titrated, usually from 45.5 µM), for the others: at the top dose activity change, negative = inhibition, actives largely listed as inhibitors; actives 0.21% (n = 410,000); Glutaminase kidney isoform, mitochondrial (Homo sapiens), O94925; GLS enzymatic activity, qHTS titration; further: on the % scale 0 is the no-effect control and ±100 the full control effect
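Human kidney-isoform GLS in 45 mM KH2PO4 pH 8.2, 0.02% Tween-20, with compound, started with 1mM L-Glutamine (added stock). Glutamate oxidase/HRP/Amplex red coupled fluorescence read at start and after 30 min at RT.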
L3MBTL1 inh: qHTS Assay for the Inhibitors of L3MBTL1; Lethal(3)malignant brain tumor-like protein 1 (Homo sapiens), Q9Y468; AlphaScreen L3MBTL1–H3K9me1 peptide binding; Potency, µM (top dose mostly 57.1 µM), without a hit: at the top dose activity, negative = inhibition, most hits filed as inhibitors; actives 0.66% (n = 230,000); AID 485360, 2010; further: on the % scale 0 is the no-effect control and ±100 the full control effect; nearly all actives have a fitted effect of over 60% in size
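L3MBTL1 (50 nM) pre-complexed 30 min with biotinylated H3(1-15)K9me1 peptide (75 nM), then compounds added for 30 min at room temperature; AlphaScreen streptavidin donor/nickel chelate acceptor beads (10 ug/mL final) read after 30 min dark incubation.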
* marks the source's active call; other numbers are inactive results; ? = inconclusive; nt = not tested or not shown; [ ] = another dose, or the depositor's remark. Shown are actives, neighbours in structure and some others; about 10% of the full set was active somewhere. The call rests on the fitted dose curve; in most records, active means well fitted curve in the direction sought with a large enough effect; inconclusive means small, poorly fitted or top-dose-only effect, or another doubt; inactive means no such curve, though single readings can be large; an effect the other way counts as inactive or inconclusive. Potency means the concentration at half of the fitted maximal effect.

SMILES	G9a block	JMJD2A Tudor inh	HP1b binding inh	BAZ2B inh	GLS inh	L3MBTL1 inh
Cc1ccccc1Nc1nc(Cl)c(C=O)s1	11%	1%	41%	1%	11%	4%
COC(=O)Nc1sc2c(c1C(=O)NCc1ccco1)CCCC2	-34%	-27%	12%	?	2%	10%
Cc1cc(OC(=O)c2ccc(Cl)cc2Cl)c([N+](=O)[O-])c(=O)[nH]1	79µM*	-26%	61%	-28%	8%	16%
CC(C)CCCC(C)C1CC(=O)C2=C3CCC4CC(O)CCC4(C)C3CCC21C (configuration not stated)	2%[12.7 µM]	nt	nt	nt	-4%	nt
C/C(=N\NC(=O)C1COc2ccccc2O1)c1ccc(C)o1 (configuration not stated)	-16%	-21%	31%	2%	4%	nt
CN(C(=O)c1ccc2c(c1)N(Cc1cccc(Cl)c1)C(=O)c1ccccc1S2(=O)=O)C1CCCCC1	-24%[59 µM]	-18%	11%	1%	-27%	nt
COc1ccc(/C=N/Nc2cc(N(C)C)nc(N(C)C)n2)cc1	4.5µM*	?	?	50µM*	-7%	-10%
C=CCNC(=S)N1CCN(Cc2ccc3c(c2)OCO3)CC1	-6%[0.501 µM]	14µM*	?	50µM*	1%	34%[2.29 µM]
COc1cc2c(cc1OC)C(COc1ccc3c(C)cc(=O)oc3c1)N(C(=O)c1ccccc1F)CC2 (configuration not stated)	7%[59 µM]	3%	25%	-4%	-2%	nt
Cc1nn(C)cc1/C=N\NC(=O)c1ccc2c(c1)c(C)c(C)n2Cc1ccccc1	20%[12.7 µM]	56µM*	-28%	45µM*	-3%	nt
Nc1nc(CN2CCN(Cc3ccccc3)CC2)nc(N2CCCc3ccccc32)n1	nt	-21%	14%	?	1%	-20%
COc1ccc2sc(N(CCN(C)C)C(=O)c3ccc4ccccc4c3)nc2c1	40µM*	40µM*	-14%[57 µM]	?	1%	nt
CCCOc1ccccc1-n1sc2c(c1=S)-c1cc(OC)cc3c1N(C(=O)C3=O)C2(C)C	?	2.5µM*	-81%	2µM*	7%	nt
CCCn1c(SCC(=O)N2c3ccc(F)cc3CCC2C)nnc1-c1ccccn1 (configuration not stated)	-12%[59 µM]	71µM*	?	5%	7%	-13%
CCOc1ccc(C2C(C(=O)c3ccco3)=C(O)C(=O)N2CCCn2ccnc2)cc1OCC (configuration not stated)	?	-23%	23%	?	0%	nt
Cc1ccc2sc(N(CCCN(C)C)C(=O)c3ccc(Br)s3)nc2c1C	35µM*	?	4%	?	1%	-22%
CC(=O)c1cc(-c2ccc(F)cc2)n(CCC(=O)Nc2nc3ccc(C)cc3s2)c1C	-31%[59 µM]	-7%	49%	0%	-10%	nt
COc1ccc(NC(=O)Cn2c(=O)n(Cc3ccccc3)c(=O)c3oc4ccccc4c32)cc1Cl	1%[59 µM]	-14%	12%	-15%	1%	nt
O=S(=O)(O)c1c(NS(=O)(=O)c2ccccc2)ccc2ccccc12	nt	89µM*	16%	nt	nt	nt
COCCN(Cc1cc2cc(C)c(C)cc2nc1Cl)C(=O)Nc1ccccc1	-15%[59 µM]	-19%	3%	53%	3%	6%
CCC(=O)NC(c1ccccc1)c1c(O)ccc2ccccc12 (configuration not stated)	5%	-29%	15%	-4%	6%	nt
COCCn1c(=O)c(-c2cc(F)cc(F)c2)nc2cnc(Nc3cccc(OC)c3)nc21	-2%[12.7 µM]	nt	nt	nt	nt	nt
CC(C)c1ccc(-c2nnc3n(CCc4ccccc4)c(=O)c4ccccc4n23)cc1	-34%[59 µM]	-16%	35%	-1%	11%	nt
Cn1c(=O)cc(SCC(=O)NCCC2=CCCCC2)c2ccc(Cl)cc21	7%[59 µM]	-11%	17%	-1%	-2%	2%
Clc1ccccc1-c1nnc2sc(-c3ccncc3)nn12	?	?	17%	2%	15%	nt
SMILES	G9a block	JMJD2A Tudor inh	HP1b binding inh	BAZ2B inh	GLS inh	L3MBTL1 inh
Cc1cc(Cl)ccc1OCC(=O)N(Cc1ccco1)Cc1ccccc1F	67%[59 µM]	15%	93%	64%	-3%	nt
Cc1ccc(-n2cnc3c(sc4nc(N5CCOCC5)c5c(c43)CCCC5)c2=O)cc1	50µM*	-14%	51%	-12%	0%	4%
Cc1nc(NS(=O)(=O)c2ccccc2C)c2c3c(sc2n1)CCC3	45µM*	-8%	61%	-9%	-19%	1%
CCCn1c2ccccc2c2cnn(CC(=O)N(Cc3ccccc3)C(C)C)c(=O)c21	-9%[59 µM]	-15%	23%	-13%	2%	nt
N=C(N)SCCc1cnc[nH]1	7.5µM*	-21%	14%	-32%	4%	-1%
O=C(CSc1nc(-c2ccccc2)nc2c1Cc1ccccc1O2)Nc1ccccc1	8%	nt	nt	-1%	nt	nt
CC(=O)NC1=NN(C(C)=O)C(C)(c2cccnc2)S1 (configuration not stated)	45µM*	-8%	0%	5%	1%	nt
COc1ccc(N2CCN(CC(O)COc3ccc(C)c(C)c3)CC2)cc1 (configuration not stated)	32µM*	56µM*	?	45µM*	44%	nt
O=c1c(N=Nc2ccc(O)cc2)c(-c2ccccc2)[nH]n1-c1ccc([N+](=O)[O-])cc1	7.1µM*	?	-8%	-29%	-5%	-33%
NCCN1C(=O)S/C(=C\c2ccc3c(c2)OCO3)C1=O	45µM*	-6%	-8%	-17%	1%	nt
Cc1ccc(S(=O)(=O)NN=C2C3CC4CC(C3)CC2C4)cc1	?	-13%	36%	-6%	4%	1%
CN(C)c1ccc(CNS(=O)(=O)c2csc(C(N)=O)c2)cc1	50µM*	-17%	15%	-11%	?	nt
